Assay outcomes (PubChem BioAssay)
FLuc modulator: inhibits or activates purified firefly luciferase, miR-21 counter-screen; P08659; purified FLuc, Km substrates, luminescence inhibition; Potency, µM (top dose mostly 57.5 µM), inactives show top-dose activity change, negative = inhibition, most hits filed as inhibitors; 360,000 compounds, 6.9% hits; AID 588342;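 also: plate controls were vehicle for no effect and reference inhibitor for full effect; nearly all actives have a fitted effect of over 55% in size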
Target sequence (P08659 whole entry, looked up): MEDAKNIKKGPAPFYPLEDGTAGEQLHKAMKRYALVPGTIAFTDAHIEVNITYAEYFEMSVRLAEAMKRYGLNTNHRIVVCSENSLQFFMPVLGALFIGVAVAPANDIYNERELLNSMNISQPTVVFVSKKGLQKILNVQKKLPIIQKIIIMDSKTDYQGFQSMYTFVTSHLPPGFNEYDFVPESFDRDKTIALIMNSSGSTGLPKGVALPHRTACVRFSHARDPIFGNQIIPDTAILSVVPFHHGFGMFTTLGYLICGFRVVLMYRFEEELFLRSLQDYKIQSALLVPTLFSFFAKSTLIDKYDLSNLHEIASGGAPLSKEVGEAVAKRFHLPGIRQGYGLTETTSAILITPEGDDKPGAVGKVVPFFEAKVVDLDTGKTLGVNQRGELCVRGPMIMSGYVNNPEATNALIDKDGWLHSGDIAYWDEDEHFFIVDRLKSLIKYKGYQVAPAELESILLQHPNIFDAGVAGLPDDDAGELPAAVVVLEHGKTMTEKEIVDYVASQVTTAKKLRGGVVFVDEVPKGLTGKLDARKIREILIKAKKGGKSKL
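Purified P. pyralis luciferase, 10 nM final, with Km-level 10 uM D-luciferin and 10 uM ATP in 50 mM Tris acetate pH 7.5, 10 mM Mg acetate, 0.01% Tween-20, 0.05% BSA; 6-point qHTS titration about 60 µM downward; luminescence read.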
Rab9 prom act: Rab9 promoter activation. 320,000 compounds, 2.8% hits. Huh7 Rab9 promoter-luciferase reporter, luminescence, 24 h. Potency, µM (series often up to 9.22 µM), for the others: at the top dose activation, negative = inhibition, hits mostly activators; also: % of control where 0% means no effect; nearly all actives have a fitted effect of over 60% in size
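Quantitative HTS format; Huh7 Rab9-luciferase reporter cells (1500/well) receive compound 2 h post-plating, incubate 24 h at 37 °C, then get luciferase reagent for 10 min before luminescence reading.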
SMN2 splice up: SMN2 splice variant enhancement; HEK293 SMN2-luciferase splicing reporter, luminescence, 30-36 h; Potency, µM (titrated, usually from 46.1 µM), inactives show at the top dose activity change, positive = activation, actives largely listed as activators; 210,000 compounds, 2.8% hits; also: % of control where 0% means no effect; nearly all actives have a fitted effect of over 55% in size
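qHTS luciferase splicing reporter: luminescence rises when SMN2 exon 7 is included in transfected HEK293 cells. Compound exposure lasted 30-36 h at 37C, with 4.5 mM final sodium butyrate as control, followed by a ONE-Glo read.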
ELG1 genotox: genotoxicity induction in ELG1-luciferase HEK293T cells; 330,000 compounds, 1.3% hits; Potency, µM (doses to about 46 µM), for inactives: at the top dose activity change, positive = activation, most hits filed as activators; HEK293T ELG1-luciferase reporter, luminescence, 16 h; also: % of control where 0% means no effect; nearly all actives have a fitted effect of over 60% in size
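16 hr compound incubation (37 °C, 5% CO2) of HEK293T cells carrying luciferase-tagged ELG1; luciferase then measured by ONE-Glo luminescence after 30 min at RT.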
NPC1 promoter act: NPC1 promoter activation; Huh7 NPC1 promoter luciferase reporter, 24 h; Potency, µM (highest dose often 9.22 µM), for the others: top-dose activation, most hits filed as activators; 320,000 compounds, 2.4% hits; AID 485313; also: % of control where 0% means no effect; nearly all actives have a fitted effect of over 60% in size
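Stable NPC1-promoter luciferase Huh7 line; cpd (DMSO) 24 h, 37 °C, 5% CO2; Amplite luciferase reagent 10 min RT; luminescence readout. qHTS format.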
Numbers without * were called inactive; u = inconclusive; x = no result given; [ ] = another dose, or the depositor's remark. This is a sample that favours compounds with a hit; in the whole collection about 7.5% have one here. Calls follow the shape of the dose curve; as a rule, active = well fitted curve in the direction sought with a large enough effect; inconclusive = small, poorly fitted or top-dose-only effect, or another doubt; inactive = no such curve, though single readings can be large; an effect the other way counts as inactive or inconclusive. Potency is read from the fitted curve at half-maximal effect.

SMILES	FLuc modulator	Rab9 prom act	SMN2 splice up	ELG1 genotox	NPC1 promoter act
Clc1cccc(-c2nc(-c3ccccn3)no2)c1	0.34µM*	0.1µM*	0.71µM*	u	0.32µM*
Cc1nn(-c2ccccc2)c(Cl)c1C(=O)Nc1nnc(C2CCCC2)s1	-18%	-4%	-8%	0%	7%
CN1CCN(C(=O)CCc2nc3ccccc3n2-c2ccccc2)CC1	1%	-3%	3%	1%	-2%
COc1ccccc1NC(=O)NCCN1CCNC1=O	-2%	-3%	x	0%	1%
Cc1cccc(C(C)C)c1NC(=O)c1ccc2c(c1)CCCN2S(C)(=O)=O	-4%	x	-20%	x	x
CCOc1ccc(OCC)c(NC(=O)C2CCCN(S(=O)(=O)c3cc(Br)cc4c3N(C(=O)CC)CC4)C2)c1 (configuration not stated)	2%	x	11%	x	x
O=C1CCCN1CC(=O)N1CCCC(Nc2cccc(F)c2)C1 (configuration not stated)	-1%	0%	x	1%	-2%
CC(=O)Nc1cc2nn(-c3ccccc3)nc2cc1C	2.4µM*	0.56µM*	x	3.3µM*	0.63µM*
Cn1cccc1C(=O)/C(C#N)=C/c1ccc(F)cc1	6.7µM*	-4%	x	1%	2%
COC(=O)c1ccccc1NC(=O)c1ccc(-c2cccc(Cl)c2)o1	3%	19%	10µM*	u	u
COc1cccc(/C=N/Nc2snc(SC)c2C#N)c1	4.8µM*	25%	-28%	2%	u
CC(=O)Nc1ccc2ccccc2c1	u	15%	7%	u	21%
Cc1nc(NC(=O)C2CC2)sc1C(=O)Nc1ccccc1Cl	u	2.5µM*	x	13%	3.5µM*
O=C(Nc1ccon1)c1cc2c(s1)CCCC2	3µM*	1.1µM*	6.3µM*	1.3µM*	1.4µM*
O=C(NCc1ccccn1)c1ccc(-c2ccccc2)cc1	12µM*	u	x	u	u
Cc1ccc(-c2nc(C#N)c(N3CCC(C)CC3)o2)cc1	u	0.1µM*	x	3%	u
O=C(N/N=C/c1ccccc1OCc1ccccc1Cl)c1cccnc1	24µM*	-5%	-21%	5%	0%
CC1(C)Cc2nc3sc4c(OCc5ccccc5)ncnc4c3cc2CO1	-6%	10%	-48%	-1%	-3%
O=C(Nc1ccncc1)c1ccc2ccccc2c1	17µM*	3.5µM*	x	15%	u
O=C(COCc1cc(-c2cccs2)on1)N1CCN(c2ccc(F)cc2)CC1	4%	x	x	x	x
COc1ccccc1CN1CC(C(=O)N2CCCCO2)CCC1=O (configuration not stated)	u	u	x	u	26%
COc1ccc(C(C)=O)cc1COc1ccc(Cl)cc1Cl	15µM*	0%	x	-4%	-1%
O=C1NC(=O)/C(=C/c2ccco2)N1	-3%	0%	x	5%	0%
CCOc1ccc(N(CC(=O)Nc2ccc(OC)cc2)S(C)(=O)=O)cc1	u	u	12%	u	u
Cc1no[n+]([O-])c1COc1ccc(/C=C2\NC(=S)NC2=O)cc1	-8%	-4%	-11%	16%	0%
CN(C)S(=O)(=O)Oc1ccsc1C(=O)Nc1cccc(Cl)c1	-4%	-8%	-21%	-5%	-1%
O=C(NC(=S)Nc1ccccc1N1CCCCC1)c1ccco1	-3%	0%	-10%	-3%	-3%
CC(=O)c1cccc(NC(=O)c2csc3c2CCCCC3)c1	13µM*	21%	20%	1%	16%
Cc1ccc(Nc2ncccc2C(N)=O)cc1	u	2.8µM*	11µM*	u	3.5µM*
O=C(Nc1ccc2ccccc2c1)c1cnccn1	u	1µM*	11µM*	u	3.5µM*
